Where “and” joins values, the source holds several entries; their conditions need not be identical. Identical values can stand only once. About 83,000 compounds went through this panel and 20% of them were active in at least one assay; those are over-represented in the sample as a whole.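 Testing used 96-well plates and a 48-hour single-concentration exposure. Example: -40 means 40% of the starting cells died.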 Calls of active or inactive are those of the source.

One assay deals with CCRF-CEM leukemia. The experiment in a line: NCI-60 one-dose screen, 48 h (100 = growth as untreated, 0 = no growth, -100 = all killed). The conditions noted are these: 0.01 µM. As for the experimental part: Growth inhibition of the CCRF-CEM human tumor cell line is measured as a screen for anti-cancer activity. Cells are grown in 96 well plates and exposed to the test compound for 48 hours. Compounds are tested at a single concentration, which is 10^-5 M for most compounds. The reported endpoint is percent growth (GI% or GIPRCNT), where numbers from 0 - 100% represent growth inhibition, and numbers from -100% - 0 represent cell death. For example, a value of 40 represents 60% growth inhibition. A value of 0 means no net growth occurred over the course of the experiment. A value of -40 indicates 40% of cells at the beginning of the experiment died by the end of the experiment. A value of -100 means all cells are dead at the end of the experiment.
NCI-60 Human Tumor Cell Lines Screen was performed using the standard one-dose NCI protocol, which is described in more detail at https://dtp.cancer.gov/discovery_development/nci-60/default.htm.
Compounds with GIPRCNT values below 10 were considered active. Activity score was based on GIPRCNT using the following formula: […]
Score is 0 for GIPRCNT values of 100 or above, 50 for GIPRCNT values of 0, and 100 for GIPRCNT values of -100.
`CC(=O)O[C@H]1C(=O)[C@@]2(C)[C@H]([C@H](OC(=O)c3ccccc3)[C@]3(O)C[C@H](OC(=O)[C@H](O)[C@@H](NC(=O)c4ccccc4)c4ccccc4)C(C)=C1C3(C)C)[C@]1(OC(C)=O)CO[C@@H]1C[C@@H]2O`: the growth was 11.7% (inactive).

The same assay, now with this note: 2.5 µM.
Consider `CC(=O)O[C@H]1C(=O)[C@@]2(C)[C@H]([C@H](OC(=O)c3ccccc3)[C@]3(O)C[C@H](OC(=O)[C@H](O)[C@@H](NC(=O)c4ccccc4)c4ccccc4)C(C)=C1C3(C)C)[C@]1(OC(C)=O)CO[C@@H]1C[C@@H]2O`, for which the growth is 2.13% (active).

The same assay, now with this note: 5 µM.
As to `CC(=O)O[C@H]1C(=O)[C@@]2(C)[C@H]([C@H](OC(=O)c3ccccc3)[C@]3(O)C[C@H](OC(=O)[C@H](O)[C@@H](NC(=O)c4ccccc4)c4ccccc4)C(C)=C1C3(C)C)[C@]1(OC(C)=O)CO[C@@H]1C[C@@H]2O`, the growth is 5.52% (active).

The same assay, now with this note: 10 µM.
For the compound `COc1ccc(C(C#N)=C2C=CC(=NO)C=C2)cc1`, the growth was 29.8% (inactive).

Turning to `CC[C@@]1(OC(=O)CN(C)C)C(=O)OCc2c1cc1n(c2=O)Cc2cc3c(N)cccc3nc2-1`, the growth was 5.31% (active).

For `COc1ccc2c(c1)[nH]c1c(/C=C/c3ccccc3)nccc12`, the growth was 65% (inactive).

On to `Cc1cc(C)c(N2C(=O)CC(Sc3ccccc3N)C2=O)c(C)c1` (stereo not given), for which the growth was 34.9% (inactive).

For the compound `O=C1C(Cl)=C(Cl)C(Cl)(Cl)C(Cl)C1(Cl)Cl` (stereo not given), the growth is 94.9% (inactive).

For the compound `Cc1cc(N=C2C=CC(=[N+](C)C)C=C2)c(N)cc1N`, the growth is 89.3% (inactive).

For the compound `O=c1[nH]cc(/C=N\Nc2ccccc2)c(=O)[nH]1`, the growth is 31.2% (inactive).

For the compound `CC(=O)O[C@H]1C(=O)[C@@]2(C)[C@H]([C@H](OC(=O)c3ccccc3)[C@]3(O)C[C@H](OC(=O)[C@H](O)[C@@H](NC(=O)c4ccccc4)c4ccccc4)C(C)=C1C3(C)C)[C@]1(OC(C)=O)CO[C@@H]1C[C@@H]2O`, the growth is 7.71% (active) and 5.2% (active).

Turning to `O=[N+]([O-])c1cc(S(=O)(=O)Nc2ccccc2)ccc1Cl`, the growth was 85.9% (inactive).

On to `CN(CC(=O)O)c1ccc(/C=C/c2ccnc3ccccc23)cc1`, for which the growth is 66.8% (inactive).

As to `Cc1cc(O)c2c(c1O)C(=O)C13C(=C2O)C(=O)C2C(O)C1C1C(O)C3C(=O)C3=C(O)c4c(O)cc(C)c(O)c4C(=O)C321` (stereo not given), the growth was 4.16% (active).

`Cc1c(-c2ccccc2)[nH]c2ccccc12`: the growth was 95.1% (inactive).

Turning to `S=P(N1CC1)(N1CC1)N1CC1`, the growth is 107% (inactive) and 106% (inactive).

As to `O=C1c2ccccc2CCC1(Br)Br`, the growth is -22.2% (active).

Regarding `C=C1N(C)c2ccc(Cl)cc2C1(C)C`, the growth is 42.2% (inactive).

As to `O=S(=O)(c1cc(Cl)ccc1O)c1cc(Cl)ccc1O`, the growth is 76.2% (inactive).

Consider `S=C1SCN(CCc2ccccc2)CN1CCc1ccccc1`, for which the growth was 57.3% (inactive).

`COc1ccc(N)c2c1C(=O)c1ccccc1C2=O`: the growth was 89.9% (inactive).

On to `CCC(=O)Oc1ccc(/C=N/NC(N)=S)nc1`, for which the growth was -0.545% (active).

On to `O=C(NC(=S)Nc1ccccn1)c1ccccc1`, for which the growth was 62.2% (inactive).

Consider `O=C(O)c1ccccc1.[Ag]`, for which the growth is 15.4% (inactive).

For the compound `Nc1nc(N)c2cc(Sc3ccc4ccccc4c3)ccc2n1`, the growth is 38.2% (inactive).

Regarding `O=C(CNS(=O)(=O)Cc1ccccc1)NNc1ccccc1`, the growth was 45.2% (inactive).

For the compound `CC1CCC2(C(=O)O)CCC3(C)C(=CCC4C5(C)CC(O)C(O)C(C)(CO)C5C(O)CC43C)C2C1C` (stereo not given), the growth is 88.5% (inactive).

Consider `O=C1C=CC(=O)N1c1ccc(N2C(=O)C=CC2=O)cc1`, for which the growth was 15.9% (inactive).

For `Cn1c2nc3ccccc3c-2nc2ccccc21`, the growth was 95.8% (inactive) and -21.8% (active).

Consider `CCOC(=O)[C@]1(Br)CC[C@@]1(Br)C(=O)OCC`, for which the growth was 99.8% (inactive).

`N#C/C(=C/N1C(=O)/C(=C/c2ccc([N+](=O)[O-])cc2)SC1=S)c1nc2ccccc2s1`: the growth is 84% (inactive).

As for `Cn1ncc2cc3c(Nc4ccc(Cl)cc4)cccc3nc21`, the growth is 95.5% (inactive).

Consider `NCc1c(O)ccc2ccccc12`, for which the growth is 93% (inactive).

As to `COc1ccc2oc(-c3ccc(Cl)cc3)c(N3CCN(C)CC3)c2c1`, the growth is -12.6% (active).

Turning to `CN(C)c1ccc(/C=C/c2ccnc3ccccc23)cc1N`, the growth was 44.3% (inactive).

For `ClCCn1c(CCl)nc2ccc(Cl)cc21`, the growth is -46.8% (active).

Consider `COc1cccc(C(c2cc3c(cc2O)OCO3)N2CCOCC2)c1OC` (stereo not given), for which the growth is 97.1% (inactive).

In the case of `N#CC(=C1C=CC(=NO)C=C1)c1ccccc1`, the growth is 3.4% (active).

In the case of `Cc1cc(Cl)ccc1NC(=O)/C(Cl)=C1/Sc2ccccc2NC1=O`, the growth is 76.5% (inactive).

The assay is the same for the next values; noted with them: 100 µM.
As to `S=P(N1CC1)(N1CC1)N1CC1`, the growth is 21.4% (inactive).

These data come from PubChem BioAssay (NCI).
